Experimental findings from publication PMC7862700, “An all-to-all approach to the identification of sequence-specific readers for epigenetic DNA modifications on cytosine” are described below.

Experiment in all cases: DAPPL (digital affinity profiling via proximity ligation, sequencing); 10 mM Tris-HCl pH 7.5, 50 mM NaCl, 1 mM DTT, 4% glycerol, room temperature, 30 min; GST-TFs on glutathione beads, 16-mer random dsDNA library, 0.1% formaldehyde crosslink after washing; high values mean tight binding
Holding throughout (conditions): protein: recombinant; tags: N-terminal GST; dsDNA, one strand shown

Experiment [1] concerns the target T1, FLI1 (Homo sapiens, UniProt Q01543 1-452).
T1 sequence: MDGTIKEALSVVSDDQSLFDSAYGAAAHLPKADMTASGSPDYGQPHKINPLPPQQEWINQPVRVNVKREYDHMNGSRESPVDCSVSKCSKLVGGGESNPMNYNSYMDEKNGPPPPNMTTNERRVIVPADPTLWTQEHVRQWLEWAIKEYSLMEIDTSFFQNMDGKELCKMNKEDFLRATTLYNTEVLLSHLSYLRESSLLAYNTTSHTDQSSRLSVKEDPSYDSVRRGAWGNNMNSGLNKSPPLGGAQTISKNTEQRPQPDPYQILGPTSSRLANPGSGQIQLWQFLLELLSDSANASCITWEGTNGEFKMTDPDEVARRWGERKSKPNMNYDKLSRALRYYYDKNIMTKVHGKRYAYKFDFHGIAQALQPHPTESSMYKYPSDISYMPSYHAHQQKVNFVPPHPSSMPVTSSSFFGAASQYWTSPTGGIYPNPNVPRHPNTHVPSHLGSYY
Summed up:
(§1)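 Human transcription factors fused to GST were expressed in yeast, captured on glutathione beads, given DNA barcodes and pooled with a GST-only negative control. Pools were incubated with 200 nmole of a 16-mer random double-stranded DNA library in Tris/NaCl/DTT/glycerol buffer at room temperature for 30 min. They were then washed, crosslinked with 0.1% formaldehyde, proximity-ligated (BsaI/T4 ligase, 1 h, 37 °C), PCR-amplified and sequenced on an Illumina NextSeq500. Binding signal is each 6-mer's read frequency for a factor divided by its frequency for the GST control.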

For experiment [2], the target named is T2, ELK1 (Homo sapiens, UniProt P19419 1-428).
T2 sequence: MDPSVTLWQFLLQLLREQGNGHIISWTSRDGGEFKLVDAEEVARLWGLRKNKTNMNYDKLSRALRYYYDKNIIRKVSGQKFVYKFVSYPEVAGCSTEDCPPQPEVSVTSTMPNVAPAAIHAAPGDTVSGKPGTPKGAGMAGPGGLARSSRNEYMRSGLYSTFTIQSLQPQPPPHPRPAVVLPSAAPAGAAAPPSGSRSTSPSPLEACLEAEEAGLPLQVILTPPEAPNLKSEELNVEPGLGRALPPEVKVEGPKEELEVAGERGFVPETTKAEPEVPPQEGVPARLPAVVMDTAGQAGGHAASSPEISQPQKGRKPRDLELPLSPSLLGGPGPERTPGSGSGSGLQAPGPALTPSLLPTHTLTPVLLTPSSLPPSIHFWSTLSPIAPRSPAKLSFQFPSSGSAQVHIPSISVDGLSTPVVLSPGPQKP
Summed up: as §1

Experiment [3] deals with T3, GABPA (Homo sapiens, UniProt Q06546 1-454).
T3 sequence: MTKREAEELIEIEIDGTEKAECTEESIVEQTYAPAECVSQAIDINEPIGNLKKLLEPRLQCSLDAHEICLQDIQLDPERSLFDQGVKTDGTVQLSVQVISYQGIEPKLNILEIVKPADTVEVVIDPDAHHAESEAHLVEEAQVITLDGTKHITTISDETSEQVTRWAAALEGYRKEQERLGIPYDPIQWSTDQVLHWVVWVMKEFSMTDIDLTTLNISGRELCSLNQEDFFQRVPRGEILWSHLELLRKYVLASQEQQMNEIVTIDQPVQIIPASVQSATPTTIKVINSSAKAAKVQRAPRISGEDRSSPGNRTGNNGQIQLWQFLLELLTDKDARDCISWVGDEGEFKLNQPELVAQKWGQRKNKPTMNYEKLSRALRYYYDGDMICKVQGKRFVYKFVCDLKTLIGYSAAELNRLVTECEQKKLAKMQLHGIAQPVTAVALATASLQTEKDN
Summed up:
as §1

For experiment [4], the target named is T4, ERG (Homo sapiens, UniProt P11308 1-479).
T4 sequence: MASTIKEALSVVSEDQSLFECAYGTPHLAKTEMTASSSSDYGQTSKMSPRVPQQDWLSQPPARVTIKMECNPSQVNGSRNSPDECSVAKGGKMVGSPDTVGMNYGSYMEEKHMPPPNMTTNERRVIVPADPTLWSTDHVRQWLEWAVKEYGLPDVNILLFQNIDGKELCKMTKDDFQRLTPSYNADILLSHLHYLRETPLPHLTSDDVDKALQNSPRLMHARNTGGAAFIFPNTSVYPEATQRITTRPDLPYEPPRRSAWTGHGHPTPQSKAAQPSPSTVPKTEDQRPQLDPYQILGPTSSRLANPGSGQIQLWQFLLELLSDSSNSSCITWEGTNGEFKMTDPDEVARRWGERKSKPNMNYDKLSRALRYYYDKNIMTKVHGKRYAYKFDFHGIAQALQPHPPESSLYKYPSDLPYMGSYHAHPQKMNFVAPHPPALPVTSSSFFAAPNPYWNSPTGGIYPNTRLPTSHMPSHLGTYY
Summed up:
as §1

Experiment [5] deals with ELF1 (Homo sapiens, UniProt P32519 1-619). Summed up: as §1
In experiment [6] the target is T5, EHF (Homo sapiens, UniProt Q9NZC4 1-300).
T5 sequence: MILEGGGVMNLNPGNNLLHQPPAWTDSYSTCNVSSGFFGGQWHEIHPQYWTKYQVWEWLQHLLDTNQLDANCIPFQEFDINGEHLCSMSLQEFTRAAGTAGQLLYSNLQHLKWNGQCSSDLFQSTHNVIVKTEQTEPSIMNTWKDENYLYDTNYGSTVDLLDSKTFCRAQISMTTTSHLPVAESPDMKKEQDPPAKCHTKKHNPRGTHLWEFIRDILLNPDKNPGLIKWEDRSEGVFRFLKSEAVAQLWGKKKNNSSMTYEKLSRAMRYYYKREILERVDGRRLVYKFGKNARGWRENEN
Summed up:
as §1

The target in experiment [7] is SPI1 (Homo sapiens, UniProt P17947 1-270). Summed up: as §1
Experiment [8] deals with SPIB (Homo sapiens, UniProt Q01892 1-262). Summed up:
as §1

The target in experiment [9] is T6, ELK3 (Homo sapiens, UniProt P41970 1-407).
T6 sequence: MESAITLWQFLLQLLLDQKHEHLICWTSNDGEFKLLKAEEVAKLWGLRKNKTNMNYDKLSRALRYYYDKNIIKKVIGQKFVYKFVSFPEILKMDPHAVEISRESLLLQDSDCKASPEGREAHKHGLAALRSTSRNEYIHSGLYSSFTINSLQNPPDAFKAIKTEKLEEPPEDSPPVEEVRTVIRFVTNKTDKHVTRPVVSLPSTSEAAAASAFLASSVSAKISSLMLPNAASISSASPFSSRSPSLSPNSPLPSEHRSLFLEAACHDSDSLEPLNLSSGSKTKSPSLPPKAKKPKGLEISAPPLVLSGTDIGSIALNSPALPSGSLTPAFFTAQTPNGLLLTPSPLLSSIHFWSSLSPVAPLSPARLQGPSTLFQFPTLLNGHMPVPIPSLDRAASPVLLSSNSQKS
Summed up: as §1

Chain of ELF1 (P32519 whole entry): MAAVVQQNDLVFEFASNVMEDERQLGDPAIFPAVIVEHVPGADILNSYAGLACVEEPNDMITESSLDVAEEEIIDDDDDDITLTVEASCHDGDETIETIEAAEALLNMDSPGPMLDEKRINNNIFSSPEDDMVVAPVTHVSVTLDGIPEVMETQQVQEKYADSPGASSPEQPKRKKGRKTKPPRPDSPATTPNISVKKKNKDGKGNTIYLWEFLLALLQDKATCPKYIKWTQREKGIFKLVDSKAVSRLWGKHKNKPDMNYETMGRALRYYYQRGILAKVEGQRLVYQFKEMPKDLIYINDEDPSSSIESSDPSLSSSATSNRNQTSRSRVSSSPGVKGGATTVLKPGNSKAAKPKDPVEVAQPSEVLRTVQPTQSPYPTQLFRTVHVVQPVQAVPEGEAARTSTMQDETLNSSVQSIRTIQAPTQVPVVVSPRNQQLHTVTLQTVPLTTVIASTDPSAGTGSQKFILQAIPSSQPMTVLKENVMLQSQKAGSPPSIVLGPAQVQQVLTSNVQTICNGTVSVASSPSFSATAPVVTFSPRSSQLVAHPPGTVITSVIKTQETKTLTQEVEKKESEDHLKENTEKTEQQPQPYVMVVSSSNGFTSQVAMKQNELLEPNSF
Chain of SPIB (Q01892 whole entry): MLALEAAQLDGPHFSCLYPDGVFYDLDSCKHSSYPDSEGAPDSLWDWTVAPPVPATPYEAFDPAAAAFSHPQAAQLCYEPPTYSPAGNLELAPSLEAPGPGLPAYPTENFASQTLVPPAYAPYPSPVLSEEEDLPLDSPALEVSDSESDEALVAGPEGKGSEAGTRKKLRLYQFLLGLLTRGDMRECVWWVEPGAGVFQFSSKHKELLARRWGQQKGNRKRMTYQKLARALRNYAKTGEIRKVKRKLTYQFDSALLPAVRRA

With ACTGTT, the binding signal in experiment [1] is 1.15 fold enrichment (6-mer frequency, TF over GST control); in experiment [2], 1.03 fold enrichment (6-mer frequency, TF over GST control); in experiment [3], 1.23 fold enrichment (6-mer frequency, TF over GST control); in [4], 1.16 fold enrichment (6-mer frequency, TF over GST control); in experiment [5] it was 1.11 fold enrichment (6-mer frequency, TF over GST control); in [6] it was 1.13 fold enrichment (6-mer frequency, TF over GST control). Besides, the binding signal in experiment [7] is 1.16 fold enrichment (6-mer frequency, TF over GST control); in [8] it was 1.15 fold enrichment (6-mer frequency, TF over GST control); in [9] it was 1.18 fold enrichment (6-mer frequency, TF over GST control).
Regarding ACATGT, the binding signal in experiment [1] was 1.23 fold enrichment (6-mer frequency, TF over GST control); in experiment [2], 1.14 fold enrichment (6-mer frequency, TF over GST control); in experiment [3], 1.05 fold enrichment (6-mer frequency, TF over GST control); in [4], 1.11 fold enrichment (6-mer frequency, TF over GST control); in experiment [5] it was 1.19 fold enrichment (6-mer frequency, TF over GST control); in [6] it was 1.09 fold enrichment (6-mer frequency, TF over GST control). Also, the binding signal was 1.14 fold enrichment (6-mer frequency, TF over GST control) in experiment [7]; 1.15 fold enrichment (6-mer frequency, TF over GST control) in experiment [8]; 1.06 fold enrichment (6-mer frequency, TF over GST control) in experiment [9].
For GAACCC, the binding signal is 1.12 fold enrichment (6-mer frequency, TF over GST control) in experiment [1]; 1.19 fold enrichment (6-mer frequency, TF over GST control) in experiment [2]; 1.16 fold enrichment (6-mer frequency, TF over GST control) in experiment [3]; 1.18 fold enrichment (6-mer frequency, TF over GST control) in experiment [4]; 1.14 fold enrichment (6-mer frequency, TF over GST control) in [5]; 1.13 fold enrichment (6-mer frequency, TF over GST control) in experiment [6]. The binding signal was 1.16 fold enrichment (6-mer frequency, TF over GST control) in experiment [7]; 1.06 fold enrichment (6-mer frequency, TF over GST control) in [8]; 1.19 fold enrichment (6-mer frequency, TF over GST control) in experiment [9].
In the case of AACCGG, the binding signal in [1] was 1.43 fold enrichment (6-mer frequency, TF over GST control); in experiment [2], 1.58 fold enrichment (6-mer frequency, TF over GST control); in experiment [3], 1.33 fold enrichment (6-mer frequency, TF over GST control); in [4], 1.73 fold enrichment (6-mer frequency, TF over GST control); in experiment [5], 1.46 fold enrichment (6-mer frequency, TF over GST control); in experiment [6] it was 1.5 fold enrichment (6-mer frequency, TF over GST control). Also, the binding signal in experiment [7] was 1.7 fold enrichment (6-mer frequency, TF over GST control); in experiment [8] it was 1.64 fold enrichment (6-mer frequency, TF over GST control); in [9], 1.54 fold enrichment (6-mer frequency, TF over GST control).
On to CGTACA, for which the binding signal in experiment [1] is 1.18 fold enrichment (6-mer frequency, TF over GST control); in [2] it was 1.19 fold enrichment (6-mer frequency, TF over GST control); in experiment [3], 1.17 fold enrichment (6-mer frequency, TF over GST control); in experiment [4] it was 1.17 fold enrichment (6-mer frequency, TF over GST control); in [5] it was 1.26 fold enrichment (6-mer frequency, TF over GST control); in experiment [6], 1.16 fold enrichment (6-mer frequency, TF over GST control). In addition, the binding signal in [7] was 1.12 fold enrichment (6-mer frequency, TF over GST control); in [8], 1.1 fold enrichment (6-mer frequency, TF over GST control); in experiment [9], 1.16 fold enrichment (6-mer frequency, TF over GST control).
As for TACGTT, the binding signal was 1.29 fold enrichment (6-mer frequency, TF over GST control) in [1]; 1.26 fold enrichment (6-mer frequency, TF over GST control) in experiment [2]; 1.4 fold enrichment (6-mer frequency, TF over GST control) in [3]; 1.31 fold enrichment (6-mer frequency, TF over GST control) in experiment [4]; 1.29 fold enrichment (6-mer frequency, TF over GST control) in [5]; 1.24 fold enrichment (6-mer frequency, TF over GST control) in experiment [6]. The binding signal in [7] is 1.25 fold enrichment (6-mer frequency, TF over GST control); in [8], 1.33 fold enrichment (6-mer frequency, TF over GST control); in experiment [9], 1.35 fold enrichment (6-mer frequency, TF over GST control).
For ACCATA, the binding signal in experiment [1] is 1.2 fold enrichment (6-mer frequency, TF over GST control); in experiment [2] it was 1.16 fold enrichment (6-mer frequency, TF over GST control); in experiment [3] it was 1.12 fold enrichment (6-mer frequency, TF over GST control); in experiment [4] it was 1.19 fold enrichment (6-mer frequency, TF over GST control); in [5], 1.16 fold enrichment (6-mer frequency, TF over GST control); in experiment [6], 1.12 fold enrichment (6-mer frequency, TF over GST control). For the same sequence, the binding signal in experiment [7] is 1.13 fold enrichment (6-mer frequency, TF over GST control); in [8] it was 1.19 fold enrichment (6-mer frequency, TF over GST control); in [9] it was 1.22 fold enrichment (6-mer frequency, TF over GST control).
